Compound activity deposited in PubChem BioAssay by The Scripps Research Institute Molecular Screening Center.
In the library only some 2.9% were active in any assay of this set; here they are far more common.
Fam108B inh = blocks mouse Fam108B hydrolase in RBBP9 counter-screen; recombinant Fam108B, FP-Rh probe fluorescence polarization; AID 1947; hit rate 0.33% among 300,000; inhibition, % at 9.51 µM;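 active = inhibition above the screen mean inhibition plus 3 SD, computed separately per campaign, cut at about 18% in these data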;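 also: inhibitors lower polarization as less probe binds the enzyme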
PAFAH2 inh = inhibitors of human PAFAH2; recombinant PAFAH2, FP-rhodamine activity probe, fluorescence polarization; AID 492956; hit rate 0.99% among 340,000; inhibition, % at 3.39 µM; Q99487;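 active = inhibition above the mean over all tested compounds plus 3 SD, cut at about 30% in these data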;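 also: inhibitors block probe labeling of enzyme so polarization drops; 0% = enzyme with DMSO and 100% = wells lacking PAFAH2 protein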
PAFAH1B3 inh = inhibitors of human PAFAH1B3 | hit rate 0.28% among 340,000 | inhibition, % at 3.39 µM | Q15102 | recombinant PAFAH1B3, FP-rhodamine probe, fluorescence polarization;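 active = inhibition above the screen-wide average of all tested compounds plus 3 SD, cut at about 25% in these data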;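 also: 0% = enzyme with DMSO only and 100% = wells lacking PAFAH1B3 protein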
PME-1 primary = blocks human protein phosphatase methylesterase 1 | Q9Y570 | hit rate 0.53% among 320,000 | inhibition, % at 5.9 µM | recombinant PME-1, FP-Rh probe fluorescence polarization;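 active = inhibition above the campaign mean of all compounds plus 3 SD, cut at about 26% in these data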;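 also: competitive labeling of PME-1 active site by serine hydrolase directed probe; 0% = PME-1 with DMSO and 100% = wells lacking PME-1 enzyme; inhibitors block probe labeling so polarization falls and inhibition rises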
Target sequence (Q9Y570 whole entry, looked up): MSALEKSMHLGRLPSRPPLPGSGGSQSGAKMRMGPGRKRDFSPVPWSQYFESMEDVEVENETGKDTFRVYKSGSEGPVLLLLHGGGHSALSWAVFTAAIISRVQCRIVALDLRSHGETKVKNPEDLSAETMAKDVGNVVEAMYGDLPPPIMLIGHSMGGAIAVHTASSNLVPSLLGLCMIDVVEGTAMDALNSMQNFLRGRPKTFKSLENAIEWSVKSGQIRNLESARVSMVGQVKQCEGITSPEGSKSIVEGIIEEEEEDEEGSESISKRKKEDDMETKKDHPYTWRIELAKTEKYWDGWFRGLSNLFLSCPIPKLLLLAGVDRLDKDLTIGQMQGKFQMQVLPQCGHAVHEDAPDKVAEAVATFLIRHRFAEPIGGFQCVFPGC
PAFAH1B2 inh = blocks human PAF acetylhydrolase 1b catalytic subunit 2; hit rate 1.2% among 340,000; AID 492953; recombinant PAFAH1B2, FP-rhodamine activity probe, fluorescence polarization; P68402; inhibition, % at 3.39 µM;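 active = inhibition above the mean of all tested compounds plus 3 SD, cut at about 24% in these data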;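 also: 0% = enzyme with DMSO and 100% = wells lacking PAFAH1B2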
Target sequence (P68402 whole entry, looked up): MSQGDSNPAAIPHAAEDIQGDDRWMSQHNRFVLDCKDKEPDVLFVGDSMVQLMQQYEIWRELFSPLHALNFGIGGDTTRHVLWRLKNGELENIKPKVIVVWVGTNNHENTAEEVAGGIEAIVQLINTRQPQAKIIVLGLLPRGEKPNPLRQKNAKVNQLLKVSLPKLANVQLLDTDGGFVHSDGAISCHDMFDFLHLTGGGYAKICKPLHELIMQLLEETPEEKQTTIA
pPAFAH inh = pPAFAH (human) enzyme inhibition; Q13093; recombinant pPAFAH, FP-rhodamine probe fluorescence polarization; inhibition, % at 3.39 µM; hit rate 1.5% among 330,000; AID 463082;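 active = inhibition above the mean inhibition across the screen plus 3 SD, cut at about 25% in these data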;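 also: inhibitors block binding of the rhodamine activity-based probe so polarization drops; 0% = enzyme with DMSO and 100% = wells lacking pPAFAH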
Fam108b confirm = Fam108b (mouse) hydrolase inhibition, confirmation assay. inhibition, % at 9.51 µM. recombinant Fam108b, FP-Rh probe fluorescence polarization. shares compounds with Fam108B inh. hit rate 44% among 930;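 active = inhibition above a limit from the primary screen, the mean over all compounds plus 3 SD, cut at about 19% in these data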;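 also: 0% = median of active Fam108b wells and 100% = catalytically dead S170A mutant; inhibitors free the probe so polarization falls as inhibition rises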
Fam108b ABPP HTS = inhibits mouse Fam108b in gel-based ABPP | shares compounds with Fam108B inh | recombinant Fam108b, fluorophosphonate probe | inhibition, % at 20 µM | hit rate 44% among 260 | AID 588649; in the data active = inhibition above about 40%
pPAFAH confirm = confirmation of human plasma PAF acetylhydrolase (pPAFAH) inhibitors | inhibition, % at 3.39 µM | AID 463230 | recombinant pPAFAH, FP-Rh probe fluorescence polarization | hit rate 72% among 2,300 | shares compounds with pPAFAH inh;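 active = mean inhibition of the triplicate above the hit cutoff set for the earlier primary screen, cut at about 25% in these data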;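 also: 0% = enzyme with DMSO and 100% = wells lacking pPAFAH enzyme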
PAFAH2 confirm = confirmation of human PAFAH2 inhibitors | shares compounds with PAFAH2 inh | recombinant PAFAH2, FP-rhodamine activity probe, fluorescence polarization | inhibition, % at 3.39 µM | hit rate 65% among 2,300;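 active = mean inhibition over three repeats above a set limit taken from the earlier primary screen, cut at about 30% in these data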;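 also: inhibitor blocks binding of rhodamine activity probe so polarization falls; 0% = enzyme with DMSO and 100% = wells lacking PAFAH2 protein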
PAFAH1B3 conf FP = PAFAH1B3 (human) inhibition, confirmed | shares compounds with PAFAH1B3 inh | recombinant PAFAH1B3, FP-Rh activity-based probe, fluorescence polarization | inhibition, % at 3.39 µM | hit rate 30% among 390 | AID 493032;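 active = average inhibition over triplicate runs above the hit cutoff set in the earlier primary screen, cut at about 25% in these data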;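 also: 0% = enzyme with DMSO and 100% = wells lacking PAFAH1B3 protein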
An asterisk follows results filed as active.

N#Cc1cccc(NC(=O)Cn2cnc(S(=O)(=O)N3CCCC3)c2)c1 was read as Fam108B inh -0.1, PAFAH2 inh -5.4, PAFAH1B3 inh 1.0, PME-1 primary -3.9, PAFAH1B2 inh 1.8 and pPAFAH inh -3.0.
Screening O=[N+]([O-])c1cc(Br)c(O)c(/C=N/Nc2nnnn2-c2cccc3ccccc23)c1 returned Fam108B inh 39.8*, PAFAH2 inh 35.1*, PAFAH1B3 inh 20.8, PME-1 primary 48.7*, PAFAH1B2 inh 18.1, pPAFAH inh 33.5*, Fam108b confirm 53.6* and PAFAH2 confirm 23.6.
Screening O=C(CCCC(=O)c1ccccc1)Nc1ccc(O)cc1 returned Fam108B inh -0.2, PAFAH2 inh -5.9, PAFAH1B3 inh 16.4, PME-1 primary -2.4, PAFAH1B2 inh 5.4 and pPAFAH inh 3.8.
Screening O=c1oc2cc(O)ccc2cc1-c1nc2c(s1)CCc1ccccc1-2 returned Fam108B inh 22.4*, PAFAH2 inh 11.1, PAFAH1B3 inh 33.4*, PME-1 primary 8.6, PAFAH1B2 inh 13.8, pPAFAH inh 17.5, Fam108b confirm 23.4* and PAFAH1B3 conf FP 17.2.
Screening CCOC(=O)CC1=C(C(=O)OCC)C(c2ccc(C)o2)C(C#N)=C(N)O1 (stereo unspecified) returned Fam108B inh -1.7, PAFAH2 inh 0.3, PAFAH1B3 inh 3.9, PME-1 primary 0.2, PAFAH1B2 inh -1.2 and pPAFAH inh -1.8.
For CN(C)S(=O)(=O)c1cccc(NC(=S)N/N=C/c2cc(Br)ccc2O)c1 the results were Fam108B inh 28.9*, PAFAH2 inh 33.7*, PAFAH1B3 inh 19.8, PME-1 primary 37.6*, PAFAH1B2 inh 8.6, pPAFAH inh 20.3, Fam108b confirm 2.8 and PAFAH2 confirm 20.0.
Screening COc1cc(OC)cc(-c2nnc(Nc3nc4c(F)cccc4s3)o2)c1 returned Fam108B inh 18.9*, PAFAH2 inh 35.8*, PAFAH1B3 inh 13.4, PME-1 primary 61.0*, PAFAH1B2 inh 11.2, pPAFAH inh 24.0, Fam108b confirm 13.1 and PAFAH2 confirm 30.9*.
Screening O=C(CNc1cccc2ccccc12)N/N=C/c1cccc(Oc2ccccc2)c1 returned Fam108B inh 32.5*, PAFAH2 inh 14.6, PAFAH1B3 inh 6.3, PME-1 primary 36.2*, PAFAH1B2 inh 0.7, pPAFAH inh 19.3 and Fam108b confirm 12.8.
Cc1nc2c(C(=O)NCc3ccc4c(c3)OCO4)c[nH]n2c(=O)c1Cl was read as Fam108B inh 4.2, PAFAH2 inh 7.0, PAFAH1B3 inh 12.9, PME-1 primary 1.0, PAFAH1B2 inh 4.0 and pPAFAH inh 21.5.
Cc1cccc(/C(N)=N/OC(=O)Cc2cccc3ccccc23)c1 was read as Fam108B inh -3.8, PAFAH2 inh 1.0, PAFAH1B3 inh -0.4, PME-1 primary -0.5, PAFAH1B2 inh -1.7 and pPAFAH inh 4.5.
Screening O=[N+]([O-])c1ccc(N/N=C/c2c[nH]c3ccccc23)c(S(=O)(=O)Nc2ccc(Cl)cc2)c1 returned Fam108B inh 37.5*, PAFAH2 inh 27.3, PAFAH1B3 inh 30.2*, PME-1 primary -0.5, PAFAH1B2 inh 14.6, pPAFAH inh 0.8, Fam108b confirm active and PAFAH1B3 conf FP 16.2.
CC1CCC(NC(=O)C2CC(=O)N(c3ccc(Cl)cc3)C2)CC1 (stereo unspecified) was read as Fam108B inh -3.2, PAFAH2 inh 3.4, PAFAH1B3 inh 7.0, PME-1 primary -1.4, PAFAH1B2 inh 3.5 and pPAFAH inh -2.1.
`Cc1ccc(C(=O)CCC(=O)OCC(=O)Nc2nnc(-c3ccccc3)o2)cc1` gave PAFAH2 inh -1.1, PAFAH1B3 inh -5.3 and PAFAH1B2 inh 1.2.
For COc1cc([N+](=O)[O-])ccc1NC(=O)NNC(=O)c1sccc1C the results were Fam108B inh 1.6, PAFAH2 inh 0.2, PAFAH1B3 inh 5.4, PME-1 primary 7.4, PAFAH1B2 inh -2.7 and pPAFAH inh -1.3.
COc1ccc(NC(=O)c2cccc(N3C(=O)c4ccc(C(=O)Nc5ccc(OC)c(O)c5)cc4C3=O)c2)cc1O was read as Fam108B inh 21.0*, PAFAH2 inh -4.6, PAFAH1B3 inh 26.1*, PME-1 primary 20.4, PAFAH1B2 inh 12.2, pPAFAH inh 4.8, Fam108b confirm 25.7* and PAFAH1B3 conf FP 16.7.
O=c1oc(-c2cccs2)nc2c1cnn2-c1ccccc1 was read as Fam108B inh 20.5*, PAFAH2 inh 66.1*, PAFAH1B3 inh 0.2, PME-1 primary 1.6, PAFAH1B2 inh 2.6, pPAFAH inh 17.8, Fam108b confirm 22.9* and PAFAH2 confirm 53.5*.
For O=S(=O)(c1ccc(S(=O)(=O)n2cnc3ccccc32)cc1)N1CCCCCC1 the results were Fam108B inh -2.1, PAFAH2 inh -0.2, PAFAH1B3 inh 1.8, PME-1 primary 1.1, PAFAH1B2 inh 11.3 and pPAFAH inh 3.3.
O=C(NN=C1CCN(Cc2ccccc2)CC1)c1cc2ccccc2cc1O was read as Fam108B inh 33.5*, PAFAH2 inh 3.6, PAFAH1B3 inh 5.8, PME-1 primary 29.0*, PAFAH1B2 inh 12.7, pPAFAH inh 47.2*, Fam108b confirm -2.7 and pPAFAH confirm 21.5.
O=C(Nc1ccc(N2CCOCC2)cc1)Nc1ccc2nc(-c3ccco3)c(-c3ccco3)nc2c1 was read as Fam108B inh 25.6*, PAFAH2 inh 3.2, PAFAH1B3 inh 28.2*, PME-1 primary 64.5*, PAFAH1B2 inh 23.4, pPAFAH inh 44.8*, Fam108b confirm 13.0, pPAFAH confirm 14.0 and PAFAH1B3 conf FP 18.1.
CCOc1cc(/C=C2\C(=O)N(c3nc(-c4ccc(Br)cc4)cs3)N=C2c2ccccc2)ccc1O was read as Fam108B inh 42.4*, PAFAH2 inh 55.5*, PAFAH1B3 inh 14.8, PME-1 primary 10.1, PAFAH1B2 inh 2.2, pPAFAH inh 41.3*, Fam108b confirm 42.4*, Fam108b ABPP HTS 90.0* and PAFAH2 confirm 45.2*.
Screening O=C(NCC1CCCO1)c1onc(CSc2ccccc2F)c1C(=O)O (stereo unspecified) returned Fam108B inh 0.2, PAFAH2 inh 17.1, PAFAH1B3 inh -3.8, PME-1 primary 3.1, PAFAH1B2 inh 4.2 and pPAFAH inh 4.0.
